Screen size: about 310,000 compounds; about 2,200 (0.71%) showed an effect of 50% or more. The effect is printed as a negative number. For the sample, strong results were picked, then their nearest neighbours and some compounds at random.
Target: human ether-à-go-go-related gene (hERG) potassium channel (human, UniProt Q12809)
Test: primary screen, population patch clamp on CHO cells stably expressing hERG; higher = less effect of the substance

human ether-à-go-go-related gene (hERG) potassium channel, sequence (Q12809 whole entry, looked up): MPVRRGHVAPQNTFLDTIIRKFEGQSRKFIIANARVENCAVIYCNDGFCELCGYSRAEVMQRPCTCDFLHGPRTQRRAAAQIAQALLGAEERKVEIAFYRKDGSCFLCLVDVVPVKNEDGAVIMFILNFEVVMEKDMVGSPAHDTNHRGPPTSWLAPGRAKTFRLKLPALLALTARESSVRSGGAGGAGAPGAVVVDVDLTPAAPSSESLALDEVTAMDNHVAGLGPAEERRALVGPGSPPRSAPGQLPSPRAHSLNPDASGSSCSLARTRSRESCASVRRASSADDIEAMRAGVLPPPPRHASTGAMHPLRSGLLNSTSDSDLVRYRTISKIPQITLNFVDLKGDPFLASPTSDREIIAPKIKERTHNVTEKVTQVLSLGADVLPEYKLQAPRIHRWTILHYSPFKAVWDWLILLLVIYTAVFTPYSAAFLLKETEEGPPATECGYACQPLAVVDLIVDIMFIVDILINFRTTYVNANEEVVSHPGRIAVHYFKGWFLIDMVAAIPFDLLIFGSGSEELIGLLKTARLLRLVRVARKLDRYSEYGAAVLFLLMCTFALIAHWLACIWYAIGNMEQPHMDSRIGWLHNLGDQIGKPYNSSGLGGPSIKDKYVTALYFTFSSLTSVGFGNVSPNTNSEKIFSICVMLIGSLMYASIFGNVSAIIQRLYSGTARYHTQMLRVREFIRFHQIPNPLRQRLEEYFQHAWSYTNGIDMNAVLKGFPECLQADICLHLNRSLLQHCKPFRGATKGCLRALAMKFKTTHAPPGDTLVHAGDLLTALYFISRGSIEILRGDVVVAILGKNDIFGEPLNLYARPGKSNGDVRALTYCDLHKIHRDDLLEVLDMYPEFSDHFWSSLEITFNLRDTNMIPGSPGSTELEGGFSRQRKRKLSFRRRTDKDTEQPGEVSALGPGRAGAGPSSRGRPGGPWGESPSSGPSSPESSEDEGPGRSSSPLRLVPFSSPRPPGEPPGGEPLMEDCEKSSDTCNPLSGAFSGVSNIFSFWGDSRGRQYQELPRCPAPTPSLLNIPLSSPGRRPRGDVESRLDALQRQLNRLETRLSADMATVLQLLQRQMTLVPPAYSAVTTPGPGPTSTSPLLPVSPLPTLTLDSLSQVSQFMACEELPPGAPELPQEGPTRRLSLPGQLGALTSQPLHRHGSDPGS

SMILES	hERG current change (%, negative = inhibition) at 1uM [%]
Cc1nc(-c2ccc(C(=O)N3CCCC3)cc2)cs1	9.11
COc1cccc(OC)c1NC(=O)C1CCCN1C(=O)NCc1ccccc1 (stereo not drawn)	3.69
CCN(CC)C(=O)CSc1nnc(-c2ccccn2)n1-c1ccc(C)c(C)c1	-4.22
COc1ccc(SC[C@H](Cc2ccccc2)N2CCN(CCc3ccccc3)CCC2=O)cc1	-43.2
O=C1OC(N2C(=O)CC[C@H]2C(=O)Nc2ccc(F)c(F)c2)c2ccccc21 (stereo partly drawn)	8.61
CSCCC(NC(=O)c1cc(C(C)(C)C)oc1C)C(=O)O (stereo not drawn)	15.6
CN(CCCNC(=O)c1cccn2c(=O)c3ccccc3nc12)Cc1ccccc1	-75.3
O=C(Nc1ccccc1F)N(CCCN1CCOCC1)Cc1cc2cc3c(cc2[nH]c1=O)OCCO3	9.36
O=C1NC(=O)C(CCc2ccncc2)(CCc2ccncc2)C(=O)N1CCc1ccc(F)cc1	-77.1
OCCC1CN(Cc2cccc(-n3cccn3)c2)CCN1Cc1ccccc1 (stereo not drawn)	-13.4
COc1ccc(C(=O)Oc2cc(C)c(CN3CCOCC3)cc2C)cc1OC	-1.52
COc1ccc(-[n+]2c(-c3ccccc3)cc(-c3ccc(C)cc3)cc2-c2ccccc2)cc1.[O-][Cl+3]([O-])([O-])[O-]	-52
COc1ccc(S(=O)(=O)N2CCCCCC2)cc1C(=O)N(C)Cc1ccccc1F	6.9
COC(=O)CNS(=O)(=O)c1ccc(C)cc1	11.1
CCOC(=O)c1ccc(CSc2nnc(N)s2)cc1	5.39
O=c1[nH]c(=O)n(CCC2=CCCCC2)c(O)c1C=NCc1cccnc1	9.06
Cc1cccc(-c2nnc(SCc3ccc(C#N)cc3)n2Cc2ccco2)c1	-44
O=S(=O)(N/N=C/c1cn(Cc2ccccc2)c2ccccc12)c1ccccc1	6.23
COc1ccc(NC(=O)CN2CCN(S(=O)(=O)N(C)C)CC2)cc1	13.9
CCN(CC)CCn1c(=N)n(CC(O)COc2ccccc2)c2ccccc21.Cl (stereo not drawn)	-20.5
Cc1ccc(-n2nnnc2SCC(=O)Nc2ccccc2-c2ccccc2)cc1C	2.73
Cc1cc(OCCN2CCOCC2)ccc1[N+](=O)[O-].O=C(O)C(=O)O	10.6

SMILES	hERG current change (%, negative = inhibition) at 1uM [%]
c1ccc(CN2CCC(Nc3nc(-c4ccccc4)nc4ccccc34)CC2)cc1	4.83
CCc1nnc(NC(=O)c2ccc(-c3ccccc3F)o2)s1	11.7
CC[C@]12CCCN3CCc4c(n(c5ccccc45)C(=O)C1)C32 (stereo partly drawn)	-50.5
CCN(CC(=O)Nc1c(C(=O)OC)[nH]c2ccccc12)c1ccc2c(c1)OCO2	12.1
Cc1ccc(C(=O)N/C(=C\c2cccs2)C(=O)N2CCOCC2)cc1C	1.26
O=[N+]([O-])c1ccc(C[n+]2c(-c3ccccc3)cc(-c3ccccc3)cc2-c2ccccc2)cc1.[O-][Cl+3]([O-])([O-])[O-]	7.61
Cc1ccc(Cn2c(=N)c(C#N)cc3c(=O)n4cccc(C)c4nc32)cc1	-2.14
CN(C)S(=O)(=O)N1CCN(c2ccc(Cl)cc2)CC1	5.65
Cn1ncc2nnn(-c3ccccc3)c(=O)c21	-0.008
COc1ccc(-c2nn(C)c(=O)c3ccccc23)cc1CNC(=O)CN1CCOCC1	6.56
O=C(Nc1nc(-c2cccs2)cs1)c1ccc(Cl)s1	-6.43
Cc1ccc(NC(=O)CCc2ccc(C)o2)cc1	7.21
CC1CN(CC(=O)Nc2ccc([N+](=O)[O-])cc2Br)CC(C)O1 (stereo not drawn)	4.18
CCn1c(SCC(=O)N/N=C/c2c[nH]c3ccccc23)nnc1-c1ccc(C)cc1	9.39
CN1C2CCC1CC(OC(=O)c1ccc(Cl)cc1)C2.Cl (stereo not drawn)	-9.75
COc1ccc(C2C(C(=O)N3CCN(c4ccccn4)CC3)CC(=O)N2c2ccc(OC)cc2)cc1 (stereo not drawn)	-50.6
Cc1ccc(CN2CCN(Cc3nc(C(C)C)cs3)CC2CCO)cc1 (stereo not drawn)	-50.8
CCCN(CCC)CC(O)CN(c1ccccc1)S(=O)(=O)c1ccc(C)cc1 (stereo not drawn)	-88.6
O=C(CCS(=O)(=O)c1ccc2c(c1)NC(=O)CS2)NCCc1ccc(Cl)cc1	10
Cc1oc(-c2cccc(Cl)c2)nc1CN1CCC(C(=O)NCc2cccnc2)CC1	-13
CCC1(CC)NC(=O)N(CC(=O)OCC(=O)Nc2ccc(C(F)(F)F)cc2)C1=O	2.71
CS(=O)(=O)Nc1ccc(Cc2noc(-c3ccc4[nH]cc(CCN)c4c3)n2)cc1.O	18.4

SMILES	hERG current change (%, negative = inhibition) at 1uM [%]
Cc1ccsc1C(=O)C1CCCN(Cc2cc(F)ccc2-n2cccn2)C1 (stereo not drawn)	-45.5
Cc1c(NC(=O)/C(C#N)=C/c2ccccc2)c(=O)n(-c2ccccc2)n1C	8.78
OCCC1CN(Cc2cc(F)ccc2-n2cccn2)CCN1Cc1ccc(F)cc1 (stereo not drawn)	-36.9
COc1ccc(-n2c(SCC(=O)Nc3nccs3)nnc2-c2ccoc2C)cc1	-79.4
CSc1nc(NCC(C)C)c2c3c(sc2n1)CN(C)CC3	-9.92
O=C(Cn1nnc2ccccc21)N1CCCCC1	2.74
N#Cc1cccc(Nc2c3c(nc4ccccc24)CCCC3)c1	-60.5
CC1CC(C)CN(c2cc(=O)n(Cc3ccc(F)cc3)c(=O)[nH]2)C1 (stereo not drawn)	17.9
CCOC(=O)CCCCC(=O)c1[nH]c(=O)[nH]c1CSc1nnc2c3ccccc3n(C(C)C)c2n1	-0.434
CC1CN(CCCCOc2ccc(F)cc2)CC(C)O1.O=C(O)C(=O)O (stereo not drawn)	-4.39
O=C(N/N=C/c1ccc(OC2CSC2)cc1)c1ccccc1	-0.636
Nc1nc(NCc2ccco2)nc(Nc2cccc(F)c2)c1[N+](=O)[O-]	18.1
COc1ccc(CC2(CO)CCN(Cc3cnn(-c4ccc(F)cc4)c3)CC2)cc1	-79.2
O=C(c1ccc(Cl)cc1)C1CCCN(Cc2ccc3nonc3c2)C1 (stereo not drawn)	0.831
Cc1[nH]c2ccccc2c1/C=C/c1nc2ccccc2c(=O)n1-c1ccc([N+](=O)[O-])cc1	-1.09
COc1ccc(NC(=O)CN(C)C(=O)CCCc2nc3ccccc3s2)cc1	-15.7
COc1ccc(OC)c(C(=O)c2coc3ccc(O)c(CN(C)C)c23)c1.Cl	9.87
c1ccc(CCn2c(SCc3ccccc3)nnc2-c2ccncc2)cc1	-12.4
N=c1c(C(=O)NCC2CCCO2)cc2c(=O)n3ccccc3nc2n1Cc1cccnc1 (stereo not drawn)	-34.7
CC(C)CC(=O)C1CCCN(C(=O)c2ccc3oc(Cc4ccccc4)nc3c2)C1 (stereo not drawn)	11.9
CCCCn1c(=NC(=O)c2ccco2)c(C(=O)OCC)cc2c(=O)n3cccc(C)c3nc21	-16.5
Cn1nc(C(F)(F)F)cc1Oc1ncc(C(F)(F)F)cc1Cl	12.5

SMILES	hERG current change (%, negative = inhibition) at 1uM [%]
CS(=O)(=O)c1ccc(Cl)c(NC(=O)c2cc(S(=O)(=O)N3CCOCC3)ccc2N2CCCC2)c1	-60.2
Cc1nn(C)cc1CN1CCC(CO)(CCOc2ccccc2)CC1	8.14
COc1cc(C(CCN2CCCCC2)c2c(OC)cc(OC)c3c(C)cc(=O)oc23)cc(OC)c1OC (stereo not drawn)	-96.3
CCN(CC1CCCN(CCc2cccc(F)c2)C1)C(=O)c1cc2ccccc2o1 (stereo not drawn)	-64.7
Cc1ccc(NC(=O)Cn2cnc3ccccc32)cc1C	6.29
CCCCN(CCCC)CCNC(=O)c1cn(CC)c2ccc(S(=O)(=O)N(C)C3CCCCC3)cc2c1=O	-84.2
CC(C)n1c(O)c(N=Nc2ccc(Cl)nn2)c2ccccc21	10.7
COc1ccc(/C=C/CN2CCC(n3nccc3NC(=O)C3CC3)CC2)cc1	-59.6
N#Cc1c(-c2ccccc2)cc(-c2ccc3c(c2)OCO3)[nH]c1=O	11
CCCCNC(=O)N1CCN(Cc2ccc(F)cc2)CC1	9.29
NC(=O)c1oc2ccccc2c1NC(=O)c1ccc(F)cc1	11.1
COc1cccc(CC2(CO)CCCN(Cc3ccccc3Cl)C2)c1 (stereo not drawn)	-12.5
Cc1cc(-c2ccccc2)cc(C)[n+]1Cc1ccccc1.[O-][Cl+3]([O-])([O-])[O-]	6.49
Cn1nnnc1SCC(=O)NC(C)(C)C	7.36
O=C(CN1CCC(NC(=O)c2cccc(F)c2)CC1)Nc1ccc(Br)cc1	-53.9
COCCCN1C(=O)C(=O)/C(=C(/O)c2ccc(S(=O)(=O)N3CCOCC3)cc2)C1c1ccc(F)cc1 (stereo not drawn)	6.04
O=C(Nc1cccc(F)c1)N1CCC(n2c(=O)[nH]c3ccccc32)CC1	2.25
COc1ccccc1C(=O)NNC(=O)c1ccccc1	9.59
N#Cc1ccc(OCC(=O)N2CCN(S(=O)(=O)c3cccs3)CC2)cc1	-54.7
COc1ccc(C)cc1Nc1nc(-c2c(C)[nH]c3ccccc23)cs1	4.55
Cc1c(CC(=O)N[C@@H](C)C(=O)O)c(=O)oc2cc3occ(-c4ccccc4)c3cc12	18.2
